Source: PubChem BioAssay
Most compounds without a hit are left out; they make up all but 17% or so of the library.
TDP1 block = qHTS Assay for Inhibitors of Tyrosyl-DNA Phosphodiesterase (TDP1); Tyrosyl-DNA phosphodiesterase 1 (Homo sapiens), Q9NUW8; recombinant TDP1, AlphaScreen DNA substrate cleavage; Potency, µM (highest dose often 130 µM), actives largely listed as inhibitors; 350,000 tested, 0.28% active; AID 485290, 2010; further: nearly all actives have a fitted effect of over 40% in size
Target sequence (Q9NUW8 whole entry, looked up): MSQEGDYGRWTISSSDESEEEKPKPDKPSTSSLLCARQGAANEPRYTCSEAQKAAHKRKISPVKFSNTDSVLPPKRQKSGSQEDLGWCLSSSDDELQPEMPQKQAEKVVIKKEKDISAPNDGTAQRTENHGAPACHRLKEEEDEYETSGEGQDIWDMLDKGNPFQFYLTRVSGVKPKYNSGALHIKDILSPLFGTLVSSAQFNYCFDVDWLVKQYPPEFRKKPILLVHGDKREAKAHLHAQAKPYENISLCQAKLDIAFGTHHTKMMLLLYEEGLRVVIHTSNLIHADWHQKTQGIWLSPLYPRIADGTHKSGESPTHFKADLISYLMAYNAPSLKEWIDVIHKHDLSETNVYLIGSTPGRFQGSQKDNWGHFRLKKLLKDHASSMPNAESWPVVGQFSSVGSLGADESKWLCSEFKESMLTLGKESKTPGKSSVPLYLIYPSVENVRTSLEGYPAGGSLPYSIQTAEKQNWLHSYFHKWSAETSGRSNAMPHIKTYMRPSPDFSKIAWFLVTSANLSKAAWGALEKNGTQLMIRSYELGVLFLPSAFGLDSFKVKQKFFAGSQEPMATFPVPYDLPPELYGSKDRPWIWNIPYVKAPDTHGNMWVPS
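AlphaScreen read-out: signal falls as enzyme removes the 3' tyrosine-FITC from a 5'-biotinylated DNA oligo (15 nM, 5 min, RT). Enzyme was E. coli-made recombinant Tdp1 at 1 nM, exposed to compound for 15 min beforehand; beads 10 ug/ml, 10 min.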
DT40 TDP1 CPT = qHTS for Inhibitors of human tyrosyl-DNA phosphodiesterase 1 (TDP1): qHTS in cells in presence of CPT; 420,000 tested, 12% active; Potency, µM (doses to about 46.2 µM), usual class: inhibitors; AID 686979, 2013; chicken DT40 Tdp1-/-;hTDP1 cells + 20 nM CPT, ATP luminescence, 48 h; further: nearly all actives have a fitted effect of over 55% in size
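Chicken DT40 Tdp1-/- cells complemented with human TDP1, 400 cells/well, exposed to compounds plus 20 nM camptothecin for at least 48 h at 37 C; viability read as ATP content by CellTiter-Glo luminescence.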
ClpP mod = qHTS Assay for Activators of ClpP; AID 651965, 2013; 340,000 tested, 1.9% active; Potency, µM (titrated, usually from 57.5 µM); purified B. subtilis ClpP, FRET peptide cleavage, 20 min; ATP-dependent Clp protease proteolytic subunit (Bacillus subtilis (strain 168)), P80244; active means well fitted falling curve with a large enough effect; inconclusive means small, poorly fitted or top-dose-only effect; inactive means no such curve, though single readings can be large or run the other way; further: the source files actives as falling curves though it sought activators and does not explain the sign; nearly all actives have a fitted effect of over 65% in size
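FRET quenching reversal measured ClpP activation: 10 microg/mL B. subtilis ClpP at pH 8 with the FRET-FV decapeptide, read at 430 nm after 320 nm excitation. The 20-min minus 0-min signal was scaled between DMSO/no-enzyme wells and ADEP (5.8 microM final).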
DT40 TDP1 no CPT = qHTS for Inhibitors of human tyrosyl-DNA phosphodiesterase 1 (TDP1): qHTS in cells in absence of CPT. DT40 Tdp1-/- hTDP1 cells, no CPT, ATP luminescence, 48 h. Potency, µM (doses to about 46.2 µM), most hits filed as inhibitors. 420,000 tested, 15% active. AID 686978, 2013; further: nearly all actives have a fitted effect of over 55% in size
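Chicken DT40 Tdp1-/- cells complemented with human TDP1, screened without camptothecin (DMSO vehicle only), 400 cells/well. Compounds pin-transferred, cells incubated at 37 °C for at least 48 hr. Growth read as ATP-dependent luminescence (CellTiter-Glo, 30 min at RT).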
Numbers stand for hits; . = inactive; ? = inconclusive; / = no result given; [ ] = another dose, or the depositor's remark. Unless noted, the call rests on the fitted dose curve; in most records, active means well fitted curve in the direction sought with a large enough effect; inconclusive means small, poorly fitted or top-dose-only effect, or another doubt; inactive means no such curve, though single readings can be large; an effect the other way counts as inactive or inconclusive.

SMILES	TDP1 block	DT40 TDP1 CPT	ClpP mod	DT40 TDP1 no CPT
COc1ccc(NC(=O)CSc2nc3cc(OC)c(OC)cc3c3nc(-c4ccccc4)nn23)cc1Cl	.	.	.	.
CCc1ccccc1NC(=O)Nc1nnc(N2CCCC2)s1	.	.	.	.
O=C(NC(=S)NC12CC3CC(CC(C3)C1)C2)c1ccc(F)cc1	.	?	.	23µM
O=C(CSc1nnc(SCc2ccccc2Cl)s1)N/N=C/c1c[nH]c2ccccc12	.	26µM	.	?
CCc1ccc2occ(CC(=O)Nc3ccc(OC)c(Cl)c3)c2c1	.	?	.	?
N#CC1c2ccccc2-c2ccccc2N1C(=O)c1ccccc1 (stereo not drawn)	/	5.8µM	.	5.8µM
COc1ccc(N2CCc3c(C)nc4c(OC)cc(OC)cc4c32)cc1	.	23µM	/	15µM
COc1ccc(C(=O)N2CCN(c3nc4cc(C)cc(C)c4cc3C#N)CC2)cc1	/	?	?	18µM
Cc1c(C(=O)Nc2ccncc2)sc2nc(-c3ccc(F)cc3)cn12	.	7.3µM	.	5.2µM
O=C(Cn1c(=O)n(Cc2nc(-c3ccccc3)no2)c(=O)c2cc3c(cc21)OCO3)Nc1ccc(Cl)cc1	.	?	13µM	?
Cc1cccc(NC(=O)c2ccccc2NC(=O)c2ccccc2)n1	/	?	.	18.4µM
CCN(CC(=O)Nc1ccc(NC(C)=O)cc1)C(=O)CCCOc1ccc(C(C)(C)C)cc1	/	18.4µM	.	23.1µM
COc1ccc(N(CC(=O)Nc2ccc(S(=O)(=O)N3CCCCC3)cc2)S(C)(=O)=O)cc1OC	.	?	.	?
COc1ccc(C(=O)CC(c2ccccc2)S(=O)(=O)c2ccc(C)cc2)cc1 (stereo not drawn)	.	/	/	/
Nc1c2c(nc3cccc(Cl)c13)N(c1ccccc1)CC2	/	.	/	.
CCN(C[C@H]1N[C@@](Cc2ccccc2)(C(=O)OC)[C@H]2C(=O)N(C)C(=O)[C@@H]12)C(=O)NC(C)C	.	.	.	.
Cc1ccc(C)c(Cn2cnc3c(cnn3-c3ccc(F)cc3)c2=O)c1	.	.	.	?
CCN(CC(=O)NCc1ccc(Cl)cc1)C(=O)c1ccc2cc(OC)ccc2c1	.	?	/	13µM
COc1ccc(-n2nc(C(=O)Nc3ccccn3)c3c4ccccc4n(C)c3c2=O)cc1	.	.	.	.
CC(C)COc1ccc(C(=O)Nc2onc3c2CCCC3)cc1	.	13µM	.	23.1µM
COc1cc2cc(C(c3nnnn3Cc3ccc(F)cc3)N3CCCCCC3)c(=O)[nH]c2cc1OC (stereo not drawn)	.	.	.	?
CCc1nc2ccc(C(=O)NCC3CCCCC3)cn2c1N(C)Cc1nccs1	/	16.4µM	.	20.6µM
CCOC(=O)/C(C#N)=C\c1c(OCC)n(CC)c2ccccc12	.	?	.	18µM
O=C(O)c1cc2c(o1)CCC/C2=N\O	.	.	.	.
CCOC(=O)c1ccc(N2C(=O)c3n[nH]c(-c4cccs4)c3C2c2ccc(CC)cc2)cc1 (stereo not drawn)	.	14.6µM	.	11.6µM
SMILES	TDP1 block	DT40 TDP1 CPT	ClpP mod	DT40 TDP1 no CPT
COCCN1CCN(Cc2nc(Cc3ccc(OC)c(OC)c3)no2)CC1	.	.	.	.
Cc1nc2cc(NS(=O)(=O)c3c(C)c(C)cc(C)c3C)ccc2s1	.	20µM	.	11µM
COc1ccccc1-c1nc2cc(NC(=O)c3ccccc3Cl)ccc2o1	.[12.3 µM]	?	.	?
COc1ccc(CNC(=O)C2CC(=O)N(C3CCCC3)C2)cc1 (stereo not drawn)	.	.	.	.
COCCNc1ncnc2ccc(-c3ccccc3C)cc12	/	10.3µM	/	20.6µM
Cc1nc2ccccc2nc1-c1csc(-c2ccccc2)n1	/	13µM	.	11µM
COc1cccc(NC(=O)c2oc3ccccc3c2NC(=O)C2CCCCC2)c1	.	?	?	16µM
Cc1ccc(NC(=O)C(c2ccc(Cl)cc2Cl)N2CCCC2)cc1 (stereo not drawn)	.	23µM	.	15µM
COc1cc(NC(=O)Cn2nc3c(cc2=O)CC(C)CC3)cc(OC)c1OC (stereo not drawn)	.	.	.	.
CCOC(=O)c1c(C)oc2c1c(C=NCC1CCCO1)c(O)c1ccccc12 (stereo not drawn)	.	?	.	18µM
Nc1ccccc1N1CCN(C(=O)c2ccccc2)CC1	.	.	.	.
COc1ccc(C2C3C(C)=NN=C3CC(C)(O)C2C(C)=O)cc1 (stereo not drawn)	.	.	.	.
Cn1nc(C(C)(C)C)cc1C(=O)N1CCCC(C)(C(=O)NS(=O)(=O)C2CC2)C1 (stereo not drawn)	/	6.5µM	.	6.5µM
CC(C)c1ccc(NC(=O)c2cccnc2)cc1	.	.	.	.
S=C(Nc1ccc2nc(-c3ccccn3)c(-c3ccccn3)nc2c1)N1CCCCC1	.	.	/	.
O=C(COC(=O)/C=C/c1cccc(F)c1)NC(=O)NCc1ccccc1	.	.	.	?
Cc1nc2ccc(NC(=O)c3cccc(C(F)(F)F)c3)cc2o1	.	23µM	.	?
Cc1ccc(NC(=O)c2ccc(C(=O)c3ccccc3)cc2)nc1	/	18µM	/	?
O=C(NNC(=O)c1ccccc1OCc1ccccc1)c1ccccc1F	/	.	/	.
CCOc1ccc(-c2nnc(-c3cccnc3)o2)cc1OCC	.	?	.	16µM
COc1ccc(-c2sc3ccc(OC)cc3c2C#Cc2cncn2C)cc1	.	?	.	?
NC(CO)c1csc(NC(=O)Nc2cccc(Cl)c2)n1 (stereo not drawn)	/	.	.	.
COc1ccc(-c2cc(=O)c3cc(OC)ccc3o2)cc1	.	.	.	.
CCOc1ccc(N=c2scc(-c3ccc(OC)cc3)n2CCO)cc1	.	9.2µM	.	?
CC(C)C[C@H]1CN([C@@H](Cc2ccccc2)CN2CCC[C@@H]2CN2C(=O)C(=O)NC[C@@H]2Cc2ccc(O)cc2)C(=O)C(=O)N1CC1CCCCC1	/	.	.	?
SMILES	TDP1 block	DT40 TDP1 CPT	ClpP mod	DT40 TDP1 no CPT
COc1cccc(N2CCN(C(=O)c3ccc(=O)oc3)CC2C)c1 (stereo not drawn)	.	.	28µM	.
COc1cc(OC)c2nc(-c3cc4c(c(OC)c3)OCCN(C(=O)CC3NC(=O)c5ccccc53)C4)cc(C)c2c1 (stereo not drawn)	/	?	/	23µM
Cn1c(=O)c2c(nc(NCCO)n2C)n(C)c1=O	.	.	.	.
CCOC(=O)c1sc(NC(=O)c2cccc(S(=O)(=O)N3CCN(C)CC3)c2)cc1C	.	.	.	?
Cc1ccc(NC(=O)c2cccc(S(=O)(=O)N3CCN(c4ccccc4)CC3)c2)nc1	.[0.505 µM]	21µM	/	21µM
CCC(=O)Nc1ccc(S(=O)(=O)Nc2cccc(C)c2)cc1OC	.	?	.	12µM
COc1ccccc1NC(=O)Cn1nnc(-c2ccccc2NS(=O)(=O)c2ccccc2)n1	.	13µM	.	18.4µM
CN1CCN(c2ncc3nc(-c4cn(C)c5ccccc45)c(=O)n(C)c3n2)CC1	/	23µM	/	23µM
